We go through nine compounds from PubChem BioAssay (EPA / NIEHS).

Experiment [1] in a line: TOX21_p53_BLA_p2_viability: Viability Assessment in the Tox21 HCT-116 p53 Agonism Beta-lactamase Assay, Phase 2 (AID 2283591).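 Also: compound exposure lasted 16 h at 37 °C; actives lower the ATP signal meaning cytotoxicity.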 In short, it runs like this:
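HCT116 p53-bla cells, 4000/well, dosed after 5 h plating (217-fold dilution of DMSO stocks) and incubated 16 h at 37C. Viability taken as cellular ATP by CellTiter-Glo luminescence after 30 min RT; signal loss marks cytotoxicity.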

Experiment [2] can be described thus: TOX21_p53_BLA_p3_viability: Viability Assessment in the Tox21 HCT-116 p53 Agonism Beta-lactamase Assay, Phase 3 (AID 2283593).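 Also: cells exposed to compound for 16 h before reading.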 In outline: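 HCT116 cells, 4000/well, dosed 5 h after plating by pin transfer (217-fold dilution from DMSO stock) and incubated 16 h at 37C, 5% CO2. Viability read as ATP luminescence with CellTiter-Glo after 30 min at room temperature.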

A short description of experiment [3]: TOX21_p53_BLA_p4_viability: Viability Assessment in the Tox21 HCT-116 p53 Agonism Beta-lactamase Assay, Phase 4 (AID 2283597).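 Also: hits lower the luminescence signal meaning cytotoxicity.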 In outline: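 Viability is taken as cellular ATP: after 16 h compound exposure of HCT116 cells and a 2 h room-temperature CCF4-AM substrate step, CellTiter-Glo reagent is added and luminescence is measured 30 min later.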
Experiment [4] addresses Cellular tumor antigen p53 (Homo sapiens) (UniProt P04637). The experiment in a line: TOX21_p53_BLA_p5_ratio: Tox21 HCT-116 p53 Agonism Beta-lactamase Assay, Ratio, Phase 5 (AID 2283599). In short, it runs like this:
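HCT-116 p53-bla cells (4000/well) plated 5 h, dosed with compound (217-fold DMSO dilution) for 16 h at 37 C; CCF4-AM substrate 2 h at room temperature. Activity is the 460/530 nm emission ratio (405 nm excitation), fitted in gain-of-signal direction versus DMSO.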

A short description of experiment [5]: TOX21_p53_BLA_p5_viability: Viability Assessment in the Tox21 HCT-116 p53 Agonism Beta-lactamase Assay, Phase 5 (AID 2283600). In outline: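 Viability is taken from cellular ATP content, measured by luciferase luminescence in the same wells after the beta-lactamase ratio read. Cells are seeded at 4000 per well and exposed to DMSO-dissolved compounds, diluted 217-fold, for 16 h.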

The target of experiment [6] is Cellular tumor antigen p53 (Homo sapiens) (UniProt P04637). The experiment in a line: TOX21_p53_BLA_p4_ratio: Tox21 HCT-116 p53 Agonism Beta-lactamase Assay, Ratio, Phase 4 (AID 2283601). In outline:
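HCT-116 p53 beta-lactamase reporter cells (4000/well) preincubated 5 h, then compound (217-fold dilution of DMSO stock) for 16 h at 37C. CCF4-AM substrate added 2 h at room temperature; 460/530 nm emission ratio fitted upward versus DMSO.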

Experiment [7] has as its target Norway rat Vesicular Monoamine Transporter (VMAT2), neurotransmitter transporter, Slc18a2 (gene 25549) (UniProt Q01827). The experiment in a line: NVS_TR_rVMAT2: NovaScreen (NVS) Transporter Assay for Norway rat Vesicular Monoamine Transporter (VMAT2), neurotransmitter transporter (AID 2283376).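 Also: actives lower the bound radioligand signal below the DMSO level.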 In short, it runs like this:
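Filter-based scintillation counting of radioligand bound to rat forebrain-derived VMAT2 protein, cell-free, 1 h post-dose. Signal loss relative to DMSO control scored; single-concentration duplicate screen (25 uM) followed by concentration-response testing of actives.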

Experiment [8] concerns the target Cellular tumor antigen p53 (Homo sapiens) (UniProt P04637). Kind of experiment: TOX21_p53_BLA_p2_ratio: Tox21 HCT-116 p53 Agonism Beta-lactamase Assay, Ratio, Phase 2 (AID 2283592). In short, it runs like this: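 Cleaved-to-uncleaved substrate ratio (460 vs 530 nm) measured in HCT116 cells with an inducible beta-lactamase reporter linked to p53 activity. Compounds incubated 16 h at 37C before 2 h room-temperature CCF4-AM loading.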

Experiment [9] shares this target. Kind of experiment: TOX21_p53_BLA_p3_ratio: Tox21 HCT-116 p53 Agonism Beta-lactamase Assay, Ratio, Phase 3 (AID 2283596). In outline:
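Cells were seeded at 4000/well, rested 5 h at 37C, then dosed with DMSO compound solutions (217-fold dilution) for 16 h. CCF4-AM substrate was loaded for 2 h at room temperature, and the 460/530 nm emission ratio was fitted for gain of signal versus DMSO.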

A short description of experiment [10]: CCTE_Shafer_MEA_dev_firing_rate_mean: CCTE's Neural Network Formation Assay for Mean Firing Rate, Shafer Lab (AID 2284031; active = hit-call score of the fitted dose curve at least 0.9, where 1 is the maximum; inactive = score below 0.9). In outline: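 Read-out: spike count/recording length, averaged over active electrodes, then AUC across days 5, 7, 9, 12. Rat cortical cultures on MEA; continuous 12-day exposure, media and treatment renewed DIV 5, 9; DMSO baseline.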
The nature of experiment [11]: CCTE_Shafer_MEA_dev_per_burst_spike_percent: CCTE's Neural Network Formation Assay for Percent of Spikes in a Burst, Shafer Lab (AID 2284032; active = hit-call score of the fitted dose curve at least 0.9, where 1 is the maximum; inactive = score below 0.9). In outline:
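Value is trapezoidal AUC over recordings on days 5, 7, 9 and 12 of the well-mean fraction of spikes falling in single-electrode bursts; rat cortical cultures exposed continuously from plating, treatment renewed DIV 5 and 9, fitted downward against DMSO.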

Experiment [12] in a line: CCTE_Shafer_MEA_dev_burst_rate: CCTE's Neural Network Formation Assay for Burst Rate, Shafer Lab (AID 2284042; active = hit-call score of the fitted dose curve at least 0.9, where 1 is the maximum; inactive = score below 0.9). In outline: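 Exposure ran continuously over 12 days of network development in rat cortical cultures, with compound refreshed during full media changes on DIV 5 and 9. Single-electrode bursts per recording time, well-mean over active electrodes, trapezoidal AUC across days 5–12, fitted downward relative to DMSO.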

A short description of experiment [13]: CCTE_Shafer_MEA_dev_per_burst_interspike_interval: CCTE's Neural Network Formation Assay for Burst Interspike Interval, Shafer Lab (AID 2284044; active = hit-call score of the fitted dose curve at least 0.9, where 1 is the maximum; inactive = score below 0.9). In outline: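 Developmental network-formation MEA in primary rat cortical cultures with exposure spanning days 0–12. Within-burst ISI is averaged per well and integrated across recording days by area under the curve, with DMSO as negative control baseline.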

Experiment [14] in a line: CCTE_Shafer_MEA_dev_burst_duration_mean: CCTE's Neural Network Formation Assay for Mean Burst Duration, Shafer Lab (AID 2284045; active = hit-call score of the fitted dose curve at least 0.9, where 1 is the maximum; inactive = score below 0.9). In short, it runs like this:
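Rat cortical cultures, 1.5 x 10^5 cells/well with laminin drop; continuous dosing days 0–12, media plus treatment refreshed DIV 5, 9. AxIS adaptive spike detection; mean single-electrode burst duration, AUC over four recordings, negative direction vs DMSO.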

Experiment [15] in a line: CCTE_Shafer_MEA_dev_interburst_interval_mean: CCTE's Neural Network Formation Assay for Mean Interburst Interval, Shafer Lab (AID 2284046; active = hit-call score of the fitted dose curve at least 0.9, where 1 is the maximum; inactive = score below 0.9;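 also: well-mean interburst interval of bursting electrodes as AUC over four recording days; curve fitted for decrease in interburst interval relative to DMSO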). In outline:
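Primary rat cortical neurons on PEI-coated 48-well MEA plates (laminin added with cells at plating) (16 electrodes/well), exposed from plating day 0 with renewal at DIV 5 and 9. Mean inter-burst interval averaged over bursting electrodes, AUC across days 5, 7, 9, 12; DMSO baseline.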

A short description of experiment [16]: CCTE_Shafer_MEA_dev_inter_network_spike_interval_mean: CCTE's Neural Network Formation Assay for Mean Inter-network Spike Interval, Shafer Lab (AID 2284047; active = hit-call score of the fitted dose curve at least 0.9, where 1 is the maximum; inactive = score below 0.9). In short, it runs like this:
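Mean time between consecutive network-spike peaks, recorded extracellularly (adaptive spike detection) on DIV 5, 7, 9 and 12, summarized as trapezoidal AUC. Rat cortical cultures on MEAs dosed continuously days 0–12, re-dosed at feeds; loss-of-signal fit relative to DMSO.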

A short description of experiment [17]: CCTE_Shafer_MEA_dev_network_spike_number: CCTE's Neural Network Formation Assay for Number of Network Spikes, Shafer Lab (AID 2284048; active = hit-call score of the fitted dose curve at least 0.9, where 1 is the maximum; inactive = score below 0.9;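 also: synchronized bursts across electrodes counted on days 5 7 9 12 and integrated as AUC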). In outline: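 Rat cortical primary cultures on 48-well MEA (16 electrodes/well); continuous exposure DIV 0–12, full medium and treatment exchange DIV 5, 9. Readout: network spike count, AxIS adaptive detection, recordings DIV 5/7/9/12 collapsed to AUC; loss-of-signal fit, DMSO baseline.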

Experiment [18] in a line: CCTE_Shafer_MEA_dev_spike_duration_mean: CCTE's Neural Network Formation Assay for Mean Spike Duration, Shafer Lab (AID 2284051; active = hit-call score of the fitted dose curve at least 0.9, where 1 is the maximum; inactive = score below 0.9;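 also: mean network spike duration pooled as area under curve over DIV 5 to 12 recordings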). In short, it runs like this:
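Spontaneous activity was recorded on days 5, 7, 9 and 12 from rat cortical cultures grown on microelectrode arrays and dosed continuously from day 0, with media and compound renewed after the DIV 5 and 9 recordings. Network-spike duration was collapsed by area under the curve.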

The nature of experiment [19]: CCTE_Shafer_MEA_dev_network_spike_duration_std: CCTE's Neural Network Formation Assay for Standard Deviation of Network Spike Duration, Shafer Lab (AID 2284052; active = hit-call score of the fitted dose curve at least 0.9, where 1 is the maximum; inactive = score below 0.9;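 also: hits are decreases in network spike duration SD versus DMSO vehicle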). In short, it runs like this:
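Network spike duration variability was collapsed across recordings on days 5, 7, 9 and 12 by trapezoidal area-under-curve and fitted downward against DMSO. Cultures were rat cortical neurons on PEI-coated MEA plates, dosed continuously from plating, refed with compound DIV 5/9.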

The nature of experiment [20]: CCTE_Shafer_MEA_dev_per_network_spike_spike_number_mean: CCTE's Neural Network Formation Assay for Mean Number of Spikes in a Network Spike, Shafer Lab (AID 2284053; active = hit-call score of the fitted dose curve at least 0.9, where 1 is the maximum; inactive = score below 0.9). In outline: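 Mean spike count within each network spike, taken in a 0.05 s window at its peak, was recorded on days 5, 7, 9 and 12 and integrated as trapezoidal area under the curve. Rat cortical cultures on MEA plates received continuous compound from day 0, refreshed at medium changes on DIV 5 and 9.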

The nature of experiment [21]: CCTE_Shafer_MEA_dev_per_network_spike_spike_percent: CCTE's Neural Network Formation Assay for Percent of Spikes in a Network Spike, Shafer Lab (AID 2284054; active = hit-call score of the fitted dose curve at least 0.9, where 1 is the maximum; inactive = score below 0.9). In short, it runs like this: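 Read-out: percent of spikes falling in a 0.05 s window at network-spike peak, from spontaneous MEA recordings on days 5, 7, 9 and 12; trapezoidal AUC; loss of signal versus DMSO. Rat cortical cultures, compound present throughout.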

The nature of experiment [22]: CCTE_Shafer_MEA_dev_LDH: CCTE's Lactate Dehydrogenase Assay for Cytotoxicity in the Neural Network Formation Assay, Shafer Lab (AID 2284068).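 Also: exposure for twelve days from plating with re-dosing on DIV 5 and 9.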 In outline:
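Primary rat cortical neurons were cultured on PEI-coated MEA plates and exposed from plating through day 12, with compound renewed at medium changes on DIV 5 and 9. LDH activity was read spectrophotometrically; loss of signal versus DMSO indicates reduced viability.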

The nature of experiment [23]: CCTE_Shafer_MEA_dev_AB: CCTE's Alamar Blue Assay for Cytotoxicity in the Neural Network Formation Assay, Shafer Lab (AID 2284083).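 Also: resazurin reduction fluorescence as viability of cultured neurons; twelve days of exposure from plating with re-dosing on DIV 5 and 9.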 In outline: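 Resazurin fluorescence, relative to DMSO, gauges viability after twelve days of exposure that began at plating of rat cortical neurons (1.5 x 10^5 cells/well, 48-well MEA); treatment renewed with full medium exchange on DIV 5 and 9.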

Experiment [24] is described as follows: CCTE_Shafer_MEA_dev_mutual_information_norm: CCTE's Neural Network Formation Assay for Mutual Information Normalization, Shafer Lab (AID 2284091; active = hit-call score of the fitted dose curve at least 0.9, where 1 is the maximum; inactive = score below 0.9). In short, it runs like this:
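Neurons from rat cortex were seeded at 1.5 x 10^5 cells/well onto PEI-coated MEAs in a laminin drop, then exposed to compound from day 0 for twelve days. Network recordings on four days gave mutual information, summarised by AUC relative to DMSO.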

The nature of experiment [25]: CCTE_Shafer_MEA_dev_correlation_coefficient_mean: CCTE's Neural Network Formation Assay for Mean Correlation Coefficient, Shafer Lab (AID 2284093; active = hit-call score of the fitted dose curve at least 0.9, where 1 is the maximum; inactive = score below 0.9). In short, it runs like this:
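Primary rat cortical neurons on PEI-coated 48-well MEA plates (16 electrodes/well) were exposed from plating day 0 through DIV12, with compound renewed at DIV5 and 9. Pairwise spike correlations were averaged per well; trapezoidal AUC across DIV5, 7, 9, 12.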

“And” between values parts separate entries of the source, which are not always exact repeats. Equal values may be shown once. Results filed as inconclusive are left out. A structure can be active in one record and inactive in another. The source made the active and inactive calls. The calls were made as follows, unless noted: active = hit-call score of the fitted dose curve at least 0.9, where 1 is the maximum; inconclusive = response in the unintended direction; inactive = score below 0.9.

Norway rat Vesicular Monoamine Transporter (VMAT2), neurotransmitter transporter, Slc18a2 (gene 25549), sequence (Q01827 whole entry, looked up): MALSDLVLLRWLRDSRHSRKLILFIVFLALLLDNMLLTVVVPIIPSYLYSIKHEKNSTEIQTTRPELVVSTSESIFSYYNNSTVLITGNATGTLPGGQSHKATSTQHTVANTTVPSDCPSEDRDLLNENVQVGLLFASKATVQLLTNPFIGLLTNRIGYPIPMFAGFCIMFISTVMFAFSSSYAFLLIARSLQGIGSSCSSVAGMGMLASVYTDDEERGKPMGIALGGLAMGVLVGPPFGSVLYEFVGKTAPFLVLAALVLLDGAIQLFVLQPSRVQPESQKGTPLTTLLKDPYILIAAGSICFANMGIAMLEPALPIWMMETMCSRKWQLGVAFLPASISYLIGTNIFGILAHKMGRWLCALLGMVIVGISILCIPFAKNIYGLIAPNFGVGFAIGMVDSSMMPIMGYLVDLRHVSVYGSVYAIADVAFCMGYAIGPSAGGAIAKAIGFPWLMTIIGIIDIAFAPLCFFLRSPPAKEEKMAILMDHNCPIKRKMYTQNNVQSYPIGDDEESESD
Cellular tumor antigen p53 (Homo sapiens), sequence (P04637 whole entry, looked up): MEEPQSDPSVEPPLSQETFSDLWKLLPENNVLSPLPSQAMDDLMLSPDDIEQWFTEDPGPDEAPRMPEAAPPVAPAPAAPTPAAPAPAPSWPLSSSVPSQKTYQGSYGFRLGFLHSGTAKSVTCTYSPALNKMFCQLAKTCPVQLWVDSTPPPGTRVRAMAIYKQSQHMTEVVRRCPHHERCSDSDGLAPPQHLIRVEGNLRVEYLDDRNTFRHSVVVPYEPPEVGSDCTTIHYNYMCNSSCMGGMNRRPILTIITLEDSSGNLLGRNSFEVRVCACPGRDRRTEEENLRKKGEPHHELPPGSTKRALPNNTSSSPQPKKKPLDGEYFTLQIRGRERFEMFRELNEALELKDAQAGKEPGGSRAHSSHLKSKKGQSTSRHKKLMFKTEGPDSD

As to `ClC1=C(Cl)C2(Cl)C(CBr)CC1(Cl)C2(Cl)Cl` (centres undefined), the AC50 is 73.5 µM (active) in [1]; 63.4 µM (active) and 20.2 µM (active) in experiment [2]; 36.3 µM (active) in experiment [5]. Besides, the outcome in experiment [1], in [3], in experiment [4], in [5] and in [6] was inactive.
Regarding `CCCCCCCCCCCCCCCCCC(=O)OCC(CC)CCCC` (centres undefined), in [7], the compound was called inactive.
The same measure, in the same setting: with `CCCCCCCCCCCCCCCC(=O)OC/C=C(C)/C=C/C=C(C)/C=C/C1=C(C)CCCC1(C)C` the entry was “inactive”.
Take `C/C=C\C/C=C/CCCCCCCCOC(C)=O`: the outcome in experiment [7] was inactive.
As for `CCOC(=S)S`, the outcome in experiment [1], in [8], in [2], in [9], in experiment [3] and in [4] was inactive. For the same compound, the compound was called inactive in experiment [5] and in experiment [6]. In addition, the half-maximal activity concentration (AC50) in experiment [9] is 86.6 µM (active).
For `c1ccc(-c2nc3ccccc3[nH]2)cc1`, in experiment [7], the AC50 is 6.56 µM (active).
With `O=C=NC1CCC(CC2CCC(N=C=O)CC2)CC1` (centres undefined), the AC50 in [7] is 9.03 µM (active).
With `N#CCBr`, the compound was classed as inactive in experiment [1], in experiment [8], in [2] and in [9].
On to `CCOP(=O)(O)OCC` (tested in a mixture with another compound), for which the half-maximal activity concentration (AC50) is 72.3 µM (active) in experiment [1], 28.7 µM (active) in experiment [2], 83 µM (active) in [3] and 85.2 µM (active) in experiment [5]. Besides, the compound was called inactive in experiment [1], in experiment [2], in [5], in [10], in [11] and in [12]. Besides, the call in [13], in experiment [14], in experiment [15], in experiment [16], in experiment [17] and in [18] was inactive. Also, the outcome in experiment [19], in experiment [20], in experiment [21], in experiment [22], in experiment [23] and in experiment [24] was inactive. Besides, the compound was classed as inactive in [25].

Usually AC50 stands for the concentration at which the activity in the assay is half-maximal.
